Experimental data reported in PubChem BioAssay AID1259313 (Sanford-Burnham Center for Chemical Genomics, 2017).
The campaign covered roughly 340,000 compounds. About 8,500 (2.5%) were called active.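 Rule for the calls: active = melting temperature shift of at least 10% of the positive control shift, at one fixed dose; inactive = the rest.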 For the sample, actives were picked, then their nearest neighbours and some compounds at random.

system: Glutamate receptor ionotropic, NMDA 3A (GRIN3A) ligand-binding domain; experiment: binders of NR3A ligand-binding domain, primary screen, biophysical, differential scanning fluorimetry, uHTS (AID 1259313); settings: NR3A LBD differential scanning fluorimetry, at 25 µM, stronger effect = higher value, 0% = protein alone, 100% = glycine-bound protein

Tm shift relative to glycine control, inactive:
Oc1cccc(C2c3[nH]c4ccccc4c3CCN2Cc2cnn(-c3ccccc3)c2)c1 (configuration not stated) 9.57%, COc1ccc(CNC(=O)CNC(=O)c2sc3ccccc3c2Cl)cc1OC 1.07%, CCN(CC)S(=O)(=O)c1ccc(NC(=O)c2cccnc2Cl)c(NC(=O)c2cccnc2Cl)c1 -0.78%, Cc1ccc(OCC(=O)Nc2ccc(NC(=O)c3cccs3)cc2)c(C)c1 0.85%, COC(=O)c1ccc(NC(=O)C23CC4CC(C2)CC(n2cnc(Cl)n2)(C4)C3)cc1 -0.61%, Oc1ccc(Br)cc1/C=N/Nc1ccccn1 -22%, Nc1nc(C23CC4CC(CC(C4)C2)C3)cs1 -1.42%, COc1cc(OC)cc(C(=O)Nc2ncc3c(n2)CC(C)(C)CC3=O)c1 -0.38%, c1ccc(CN2CCC(N=C3NN=C(c4ccc5c(c4)OCCO5)CS3)CC2)cc1 -2.04%, CCN1CC(CN(C)Cc2nc(-c3ccc(Cl)cc3)no2)CC1=O (configuration not stated) -0.89%, CC(C)OC(=O)c1ccc(NCc2cc(O)ccc2O)cc1Cl -1.69%, COc1ccc(-c2csc3ncnc(N4CCN(S(=O)(=O)c5ccccc5C#N)CC4)c23)cc1 -2.57%, O=c1[nH]c(CSc2ncc(-c3ccc(F)cc3)n2Cc2ccco2)nc2ccccc12 -0.27%, COc1ccc(NC(=O)C2CCN(S(=O)(=O)c3ccc4[nH]c(=O)oc4c3)CC2)c(OC)c1 -2.13%, CCOC(=O)c1c(Cc2ccc(Cl)cc2)c[nH]c1C -13.2%, O=C1CN(C(=O)CN2C(=O)NC3(CCCCC3)C2=O)c2ccccc2N1 -0.31%, O=C(Oc1ccc(-c2nnco2)cc1)c1ccc(F)c(S(=O)(=O)N2CCOCC2)c1 0.78%, COc1ccc(N2CCN(C(=S)Nc3ccc(S(N)(=O)=O)cc3)CC2)cc1 1.93%, Cc1ccc(C(=O)N/C(=C/c2cccs2)C(=O)N2CCCCC2)cc1 -1.69%, CN(CC#CCC(c1ccccc1)c1ccccc1)C(C)(C)C -1.63%, Cn1c(=O)c2c(nc(NCCc3ccccc3)n2Cc2ccccc2)n(C)c1=O -12.7%, N#CCCN(C(=O)COC(=O)C1CCN(c2ccc(C(F)(F)F)cn2)CC1)c1ccc(F)cc1 1.13%, Cc1cccc(C(=O)Nc2ccc(Oc3cnccn3)cc2)c1 1.77%, C/C(CC(O)(/C=N/O)c1ccccc1)=N\O (configuration not stated) 1.21%, COc1ccc([C@H]2CC(=O)C=C(/C=C/c3ccccc3)C2)cc1 -0.08%, Cc1oc(-c2ccccc2Cl)[n+]([O-])c1C 0.65%, COC(=O)C1CCN(C(=O)c2ccc3oc(Cc4ccc(Cl)cc4)nc3c2)CC1 0.94%, O=C(COC(=O)c1ccc2ncsc2c1)Nc1ccc(Cl)cc1 -0.85%, COc1ccc(CCNC(=O)C(=O)NCC2CCNCC2)cc1OC -0.1%, CC(C)n1cnc2c(Nc3cccc(Cl)c3)nc(N(CCO)CCCO)nc21 1.29%, CCc1ccc(-c2cc(C)no2)cc1S(=O)(=O)NCCc1ccc(S(N)(=O)=O)cc1 -4.05%, C=CCSc1nnc(Cn2c(=O)sc3ccccc32)n1C -0.55%, C=CCn1c(SCc2ccc(C(=O)NCCO)cc2)nc2ccccc2c1=O -2.22%, CC(C)C(=O)Nc1cccc(C(=O)Nc2ccc3c(c2)OCO3)c1 -22.3%, CCOC(=O)c1ccc(-n2c(CCC(=O)O)ccc2-c2ccccc2)cc1 0.18%, CC(C)CCNC(=O)CN(C(=O)Cn1nnc(-c2ccc(F)cc2)n1)C1CCCC1 -0.75%, Cc1ccc(S(=O)(=O)NC2(C(F)(F)F)NC(=O)N(CCc3ccccc3)C2=O)cc1 (configuration not stated) -0.75%

Tm shift relative to glycine control, active:
O=C(OC12CC3CC(CC(C3)C1)C2)c1ccc(NCc2cc(O)ccc2O)cc1 33.5%, Cc1cccc(NC(=O)Nc2cccc(Oc3c(F)c(F)c(F)c(F)c3F)c2)c1 29.1%, Cc1ccc(-c2nnc(-c3ccc(NC(=O)c4cccs4)cc3)o2)cc1 22.2%, O=C(N/N=C/c1ccc(OC(=O)c2ccccc2Cl)cc1)c1ccc(O)cc1 24.6%, COc1cc(NC(=O)c2ccccc2NS(=O)(=O)c2ccc(Cl)s2)cc(OC)c1 21.3%, O=c1oc2ccccc2cc1-c1csc(Nc2ccc(O)cc2)n1 12.2%, COc1ccc(OC)c(NC(=O)C2CCCN2S(=O)(=O)c2cccc3nsnc23)c1 (configuration not stated) 13.4%, COc1ccc(CCNC(=O)CCc2ccccc2O)cc1OC 19.5%, CN(NC(=O)c1ccccc1)c1nc2ccccc2nc1C(F)(F)F 11.4%, COc1ccc(/C(C)=N\NC(=O)c2ccc(-c3ccccc3)cc2)c(F)c1 19.6%
